Test systems include EKVX NSCLC; SN12C renal; UO-31 renal; TK-10 renal; ACHN renal; CAKI-1 renal; A498 renal; CCRF-CEM leukemia; MOLT-4 leukemia; SR leukemia.
Common to all, as to assay: NCI-60 one-dose screen, 48 h (100 = growth as untreated, 0 = no growth, -100 = all killed)
What all share (settings): 10 µM unless noted

About 83,000 compounds went through this panel and 20% of them were active in at least one assay; those are over-represented in the sample as a whole.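 A percent growth of 40 corresponds to 60% growth inhibition; 0 means no net growth; -100 means all cells died. Active threshold: below 10.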 Values without a mark were called inactive. The source made the active and inactive calls.

In the case of `CC(C)[C@]12O[C@H]1[C@@H]1O[C@]13[C@]1(O[C@H]1C[C@H]1C4=C(CC[C@@]13C)C(=O)OC4)[C@@H]2OC(=O)CN(C)C`, the growth in the assay with EKVX NSCLC is -26.9% (active); with SN12C renal it was 29.1%; with UO-31 renal it was -5.89% (active); with TK-10 renal it was 4.34% (active); in the assay on ACHN renal it was 9.59% (active); with CAKI-1 renal it was -48.5% (active). Moreover, the growth with A498 renal was -36.4% (active); in the assay on CCRF-CEM leukemia, 12.4%; in the assay on MOLT-4 leukemia, -11.7% (active); in the assay on SR leukemia it was -2.85% (active).
On to `N#CCCCCCn1c2ccccc2c2c3c(c4c5ccccc5[nH]c4c21)C(=O)N(O)C3=O`, for which the growth with EKVX NSCLC is 46%; in the assay on SN12C renal, 6.13% (active); with UO-31 renal, -44.9% (active); in the assay with TK-10 renal, 22%; in the assay on ACHN renal it was -81.6% (active); in the assay with CAKI-1 renal, -59.9% (active). Further, the growth in the assay on A498 renal is -76.3% (active); with CCRF-CEM leukemia, -1.67% (active); in the assay with MOLT-4 leukemia it was -21.3% (active); with SR leukemia, -9.51% (active).
In the case of `Cn1c(=O)c2nc(SCc3ccccc3)n(C)c2n(C)c1=O`, the growth is 123% with EKVX NSCLC; 90.4% in the assay with SN12C renal; 98.3% with UO-31 renal; 111% in the assay on TK-10 renal; 99.1% in the assay on ACHN renal; 119% in the assay with CAKI-1 renal. Besides, the growth with A498 renal was 77.3%; with CCRF-CEM leukemia it was 122%; in the assay with MOLT-4 leukemia it was 106%; with SR leukemia, 83.3%.
With `CC(=O)c1ccc2c3c(n(C)c2c1)CCCC3`, the growth is 88.3% with EKVX NSCLC; 97.2% with SN12C renal; 112% with UO-31 renal; 85.4% in the assay with TK-10 renal; 105% in the assay with ACHN renal; 102% with CAKI-1 renal. In addition, the growth with A498 renal was -76.1% (active); in the assay on CCRF-CEM leukemia it was 86.6%; in the assay on MOLT-4 leukemia it was 76.5%; in the assay with SR leukemia, 92.1%.
Consider `c1ccc(N2CCN(c3nncc4ccccc34)CC2)nc1`, for which the growth in the assay with EKVX NSCLC is 110%; with SN12C renal, 102%; with UO-31 renal, 96%; with TK-10 renal, 105%; with ACHN renal it was 115%; in the assay with CAKI-1 renal it was 109%. Further, the growth is 97.8% with A498 renal, 102% in the assay with CCRF-CEM leukemia, 106% with MOLT-4 leukemia and 103% in the assay on SR leukemia.
Regarding `COc1ccccc1[C@H]1c2[nH]c3ccccc3c2C[C@H]2C(=O)N(CCCCCCC(=O)NO)CC(=O)N12`, the growth in the assay on EKVX NSCLC was 74.7%; in the assay with SN12C renal it was 56.9%; in the assay on UO-31 renal it was 44.7%; in the assay on TK-10 renal, 48.2%; with ACHN renal it was 35.1%; in the assay with CAKI-1 renal it was 55.5%. Further, the growth in the assay on A498 renal was 31.9%; in the assay on CCRF-CEM leukemia, 5.22% (active); with MOLT-4 leukemia, 11%; in the assay with SR leukemia it was 19.3%.
On to `Cc1[nH]n(C(N)=S)c(=O)c1N=Nc1ccc(F)c(Cl)c1`, for which the growth in the assay with EKVX NSCLC was 96.6%; in the assay on SN12C renal, 95.8%; with UO-31 renal, 73.9%; in the assay on TK-10 renal, 125%; with ACHN renal, 104%; with CAKI-1 renal, 103%. Moreover, the growth in the assay on A498 renal is 128%; with CCRF-CEM leukemia, -8.05% (active); with MOLT-4 leukemia it was 76.9%; in the assay on SR leukemia, 80.2%.
As to `CCN1CCN(c2cc(-c3cn[nH]c3-c3cc(C)cc(OC)c3)nc(-c3cccnc3)n2)CC1`, the growth with EKVX NSCLC was 106%; with SN12C renal it was 85%; in the assay on UO-31 renal, 45.8%; with TK-10 renal, 105%; in the assay with ACHN renal, 73.7%; in the assay on CAKI-1 renal, 73.7%. The growth in the assay with A498 renal was 15.1%; in the assay on CCRF-CEM leukemia, 84.5%; in the assay on MOLT-4 leukemia, 52%; in the assay on SR leukemia, 7.69% (active).
`C[n+]1c2ccccc2c(Nc2ccc(N3CCCCC3)cc2)c2[nH]c3ccccc3c21`: the growth with EKVX NSCLC is -56.1% (active); in the assay on SN12C renal, -82.7% (active); with UO-31 renal it was -97.5% (active); with TK-10 renal, -79.4% (active); in the assay on ACHN renal it was -96.2% (active); in the assay on CAKI-1 renal, -96.8% (active). The growth with A498 renal is -88.3% (active); with CCRF-CEM leukemia, -49.3% (active); in the assay on MOLT-4 leukemia it was -63.4% (active); in the assay with SR leukemia, -70.1% (active).
Take `CC(=O)c1nc2ccccc2n1CCn1cc(CC(N)C(=O)O)c2ccccc21` (stereo not given): the growth in the assay on EKVX NSCLC is 82.4%; in the assay with SN12C renal, 93.7%; in the assay on UO-31 renal, 69.4%; in the assay with TK-10 renal it was 102%; in the assay on ACHN renal it was 96.9%; with CAKI-1 renal it was 95.9%. The growth in the assay with A498 renal is 116%; with CCRF-CEM leukemia it was 82.9%; in the assay on MOLT-4 leukemia it was 83.9%; in the assay with SR leukemia it was 90.7%.
As for `ClC1=C(Cl)C(Cl)=C(Cl)C1=C/C=C/c1ccccc1`, the growth is -6.52% (active) in the assay with EKVX NSCLC; -46% (active) with SN12C renal; -50.9% (active) with UO-31 renal; -5.53% (active) in the assay with TK-10 renal; -74% (active) with ACHN renal; -4.48% (active) in the assay on CAKI-1 renal. For the same compound, the growth is -87.4% (active) in the assay on A498 renal, -21.4% (active) with CCRF-CEM leukemia, -23.5% (active) with MOLT-4 leukemia and -43.2% (active) in the assay with SR leukemia.
As for `Cc1c(NCc2nnc3n(Cc4ccccc4)c(=O)c4c5c(sc4n23)CCCC5)c(=O)n(-c2ccccc2)n1C`, the growth was 84.7% in the assay on EKVX NSCLC; 96.5% with SN12C renal; 71.4% in the assay on UO-31 renal; 93.3% in the assay with TK-10 renal; 96% in the assay on ACHN renal; 78% with CAKI-1 renal. The growth is 75.1% with A498 renal, 4.57% (active) with CCRF-CEM leukemia, 52.7% in the assay with MOLT-4 leukemia and 68.7% with SR leukemia.
`COc1cc(/C=C2\COc3ccc(O)c(O)c3C2=O)cc(OC)c1`: the growth was 56.4% with EKVX NSCLC; -89.7% (active) with SN12C renal; -95.6% (active) with UO-31 renal; 16.3% with TK-10 renal; -85.7% (active) in the assay with ACHN renal; 4.89% (active) with CAKI-1 renal. For the same compound, the growth in the assay with A498 renal is 112%; in the assay on CCRF-CEM leukemia it was 3.2% (active); in the assay on MOLT-4 leukemia, -24.3% (active); with SR leukemia it was -13.6% (active).
On to `COC(=O)CCC1=C(CC(=O)OC)C(C)=N/C1=C\c1[nH]c(-c2ccc[nH]2)cc1OC`, for which the growth with EKVX NSCLC is 61.5%; in the assay with SN12C renal, 38.7%; with UO-31 renal, -25.3% (active); in the assay on TK-10 renal, 28.3%; in the assay with ACHN renal, 15.5%; in the assay on CAKI-1 renal, 24.7%. In addition, the growth with A498 renal is 72.1%; in the assay on CCRF-CEM leukemia, 2.36% (active); in the assay with MOLT-4 leukemia, -6.53% (active); in the assay with SR leukemia, -24.6% (active).

The record behind these values is PubChem BioAssay (NCI).
